Results on 94 compounds are retold here after PubChem BioAssay AID624330 (Southern Research Specialized Biocontainment Screening …, 2012).

As usually defined, the inhibition is the relative decrease from the control value, in per cent.

Out of some 340,000 compounds screened, about 2,100 (0.62%) were called active. These entries were drawn from the full list. Entries with a potency or affinity are not part of this list. Unmarked numbers belong to inactive results.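 The calls were made as follows: active = first-screen hits whose inhibition reached a set limit at any dose in the follow-up dose series; inconclusive = inhibition above the set first-screen limit but never retested; inactive = the rest.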

In the test the target is Rac GTPase-activating protein 1 (Homo sapiens) (UniProt Q9H0H5). The test can be described thus: MgcRacGAP GTPase-activating activity inhibitors, confirmation, biochemical, ADP Hunter fluorescence, primary and confirmatory (AID 624330).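 Also: fluorescence reports GDP produced by GAP-driven GTP hydrolysis.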 As to conditions: MgcRacGAP-stimulated Rac1 GTP hydrolysis, at 30 µM, active compounds read high, GST-tagged Rac1 F28L mutant substrate.
Rac GTPase-activating protein 1 (Homo sapiens), sequence (Q9H0H5 whole entry, looked up): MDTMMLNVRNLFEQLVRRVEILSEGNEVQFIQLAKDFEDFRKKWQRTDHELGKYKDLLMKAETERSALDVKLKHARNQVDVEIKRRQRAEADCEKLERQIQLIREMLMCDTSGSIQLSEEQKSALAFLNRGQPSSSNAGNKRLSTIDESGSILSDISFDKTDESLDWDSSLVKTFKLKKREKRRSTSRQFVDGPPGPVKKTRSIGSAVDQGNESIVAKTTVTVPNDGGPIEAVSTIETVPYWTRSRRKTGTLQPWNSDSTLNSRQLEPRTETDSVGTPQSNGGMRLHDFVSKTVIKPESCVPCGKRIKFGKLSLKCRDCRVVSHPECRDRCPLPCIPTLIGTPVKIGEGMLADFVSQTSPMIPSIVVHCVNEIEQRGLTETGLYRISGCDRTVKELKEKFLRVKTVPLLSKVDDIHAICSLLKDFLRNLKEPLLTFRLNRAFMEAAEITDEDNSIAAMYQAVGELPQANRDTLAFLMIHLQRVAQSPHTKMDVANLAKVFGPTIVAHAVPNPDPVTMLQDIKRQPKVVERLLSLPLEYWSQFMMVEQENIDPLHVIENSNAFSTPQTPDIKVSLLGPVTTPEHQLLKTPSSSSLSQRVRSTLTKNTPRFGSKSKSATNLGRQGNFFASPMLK
For the compound `CC1(C)CC(=O)C2=C(C1)C(c1cn(-c3ccccc3)nc1-c1ccccc1)C(C#N)=C(N)O2` (centres undefined), the inhibition is 2.04%. Regarding `Cc1cc(Br)cc(C)c1NC(=S)NC(=O)CC(C)C`, the inhibition was 7.74%. In the case of `NC(N)=NS(=O)(=O)c1ccc(N/C=C/C(=O)c2ccc(Cl)c(Cl)c2)cc1`, the inhibition is 6.29%. Take `COC(=O)[C@H](CCSC)NC(=O)Cn1cnc2c(OCc3ccccc3)ncnc21`: the inhibition was 5.04%. As for `COc1ccc(OCC(=O)NNC(=O)c2ccc3c(=O)n4c(nc3c2)CCC4)cc1`, the inhibition was 8.67%. To `COc1ccc(S(=O)(=O)N2CCN(C(=O)c3ccco3)CC2)c(C)c1C` belongs 1.7%; to `O=C(O)c1cc(N2C(=O)C3C4C=CC(C4)C3C2=O)ccc1N1CCOCC1` (centres undefined), 4.85%; to `O=C(Nc1nccs1)C1CCCN1/C=C/C(=O)C(F)(F)F` (centres undefined), -1.71%. To `C=CCNC(=O)c1n[nH]c2c1CC(C(C)(C)CC)CC2` (centres undefined) belongs 8.27%; to `CCN(Cc1ccccc1)C(=O)C1CCC(CNc2c(N3CCOCC3)c(=O)c2=O)CC1` (centres undefined), 4.88%; to `C=CCN1CCN(C(=O)c2cc3c(s2)CCC(CC)C3)CC1` (centres undefined), 5%.

Turning to `COCCn1c(SCC(=O)Nc2ccc3c(c2)OCCO3)nc2c(c1=O)SC(C)C2` (centres undefined), the inhibition is 8.12%. With `CCN1C(=O)[C@H]2[C@@H](c3ccc(C)cc3)N3C(=O)N(c4ccc(OC)cc4)C(=O)[C@@]3(Cc3ccc(Cl)cc3)[C@H]2C1=O` the figure was -2.48%; with `C/C(CC(=O)Nc1ccc2c(c1)OCCO2)=N\NC(=O)c1ccc([N+](=O)[O-])cc1Cl`, 9.05%; with `C/C(CC(=O)Nc1ccc(N(C)C)cc1)=N\NC(=O)c1ccc(Cl)cc1Cl`, 21.9%.

Regarding `Cc1ccc(-c2cc(C(=O)Nc3ccc(S(=O)(=O)Nc4onc(C)c4C)cc3)[nH]n2)c(O)c1`, the inhibition is -1.18%. With `C#CCOCCOCCOCCNc1nc(N2CCOCC2)nc(N2CCN(C(=O)[C@H](Cc3ccc(O)cc3)n3cc([C@@H](N)C(C)CC)nn3)CC2)n1` (some centres undefined), the inhibition was 8.21%. In the case of `CCN(Cc1ccncc1)Cc1c(O)ccc2ccccc12`, the inhibition was 15.9%. With `COc1cccc(CN(C)Cc2c(O)ccc3ccccc23)c1`, the inhibition was 3.54%. As to `CN(C)Cc1c(O)ccc2ccccc12`, the inhibition is 7.54%. In the case of `COc1ccc(CN(C)Cc2c(O)ccc3ccccc23)cc1`, the inhibition is 9.58%. For the compound `COc1ccc(/C(N)=N/OC(=O)Cc2cccs2)cc1`, the inhibition is 5.03%.

As to `CCOC(=O)C(N=Nc1nn[nH]n1)C(C)=O` (centres undefined), the inhibition was 14.3%. For `CC(=O)Nc1c(F)cc(Br)cc1F`, the inhibition is 7.06%.

As to `COCCN(C(=O)c1ccccc1)c1nnc(-c2cccnc2)s1`, the inhibition is 3.74%.

For `C=CCn1c(=O)/c(=C/c2ccc(Cl)cc2)s/c1=C(/C#N)c1nnc2n1CCCCC2`, the inhibition was 3.92%. For the compound `C=CCn1c(=O)/c(=C/c2ccc(Cl)cc2)s/c1=C(\C#N)c1nnc2n1CCCCC2`, the inhibition is 0.47%. On to `CN1CCN(Cc2nnc(-c3ccccc3)o2)CC1`, for which the inhibition is 7.8%. With `CC1=CC(C2CC(=O)N(c3ccc(C)cc3)C2=O)CC2C(=O)N(c3ccc(C)cc3)C(=O)C12` (centres undefined), the inhibition was 1.51%. As to `Cn1cc(Br)c(-c2cccc(N3C(=O)CC(C)(C)CC3=O)c2)n1`, the inhibition is 9.36%. Take `Cc1cccc(-n2nc3c(c2NC(=O)CCCl)CSC3)c1`: the inhibition is 9.59%. In the case of `Cc1ccc(-n2ncc(C(=O)Nc3cc(Cl)cc(Cl)c3)c2C2CCNCC2)cc1C`, the inhibition was 10.4%. Turning to `COc1ccc(CSc2nncn2N)cc1[N+](=O)[O-]`, the inhibition was 2.61%. In the case of `OCC1CCCN(C(=S)Nc2ccc(Oc3ccccc3)cc2)C1` (centres undefined), the inhibition was 11.8%. Regarding `CC(=O)c1ccc(NC(=S)N2CCCC(CO)C2)cc1` (centres undefined), the inhibition is 9.07%. For `Cc1ccccc1NC(=O)c1cccc2c1C(=O)N(C1CCCCC1)C2`, the inhibition was 6.92%.

With `COc1cc(Cc2nccc3cc(OC)c(OC)cc23)c(NC(C)=O)cc1OC`, the inhibition was 8.79%.

As for `CCCC(=O)Nc1cc(OC)c(OC)cc1C(=O)O`, the inhibition was 0.59%.

In the case of `COc1cc(NC(=O)c2cnc(NCc3ccccc3)nc2C)cc(OC)c1OC`, the inhibition was 10.3%. As for `COc1cc2ccc(NC(C)=O)cc2cc1OC`, the inhibition is -17.4%.

With `CCOC(=O)[C@@H]1[C@H]2COc3ccccc3[C@@H]2N2C(=O)N(c3cccc(Cl)c3)C(=O)[C@@]12C`, the inhibition was 7.95%. As to `O=C(CCC(=O)Nc1ccc(F)cc1)N/N=C/c1cccnc1`, the inhibition is 7.44%. Regarding `Cc1ccnc(NS(=O)(=O)c2ccc(NC(=O)c3snnc3C)cc2)n1`, the inhibition was 15.1%.

As for `c1ccc2c(c1)CCN(CCCNc1nc3ccccc3n3cnnc13)C2`, the inhibition is 5.26%.

`Cc1ccc(S(=O)(=O)Nc2nc(C)cc(NN)n2)cc1`: the inhibition was 0.61%.

Regarding `COc1cc(C)nc(NS(=O)(=O)c2ccc(C)cc2)n1`, the inhibition is 5.36%. Take `COC(=O)c1ccsc1NC(=O)c1ccc2c(c1)OCCO2`: the inhibition is 0.64%.

Regarding `O=C(CCCN=C1NS(=O)(=O)c2ccccc21)OCC(=O)c1ccc(F)cc1`, the inhibition is 3.32%. On to `Cc1cc(C(F)F)nn1CC(=O)NCc1ccc(Cl)cc1Cl`, for which the inhibition was 6.89%.

Turning to `CCCSc1nc2cc(OC)c(OC)cc2c(=N)n1CCCN1CCOCC1`, the inhibition was 20.6%.

`COc1cc2[nH]c(=S)n(CCCN3CCOCC3)c(=O)c2cc1OC`: the inhibition is 12.7%. On to `Fc1cc2[nH]c(=S)[nH]c2c(Br)c1N1CCSCC1`, for which the inhibition is 8.85%. With `O=C(N/N=C/c1ccccc1)c1cccc2ccccc12` the figure was 7.64%; with `C/C(=N\NC(=O)c1csc2ccccc12)c1ccc(O)cc1`, 26.2%.

As for `Cc1ccc(/C=N/NC(=O)c2csc3c2CCCC3)cc1`, the inhibition is 7.82%. With `O=C(N/N=C/c1cccc(O)c1)c1csc2ccccc12` the figure was -6.14%. Regarding `O=C(N/N=C/c1cccc(F)c1)c1csc2c1CCCC2`, the inhibition is 11.6%. As to `O=C(N/N=C/c1ccccc1O)c1cccc2ccccc12`, the inhibition is 11.8%. `Cc1cc(S(=O)(=O)N2CC(=O)N(CCc3ccccc3)C(=O)C2)ccc1F`: the inhibition was 12.6%. For `CCC(C)N(CCNC(=O)c1ccc2c(c1)NC(=O)c1ccccc1S2)C1CCCCC1` (centres undefined), the inhibition is 3.06%.

Regarding `COc1ccc(C(=O)CN2C(=O)NC3(CCCc4ccccc43)C2=O)c(OC)c1` (centres undefined), the inhibition is 2.84%. For `CN(C(=O)CSc1nnc(-c2cccc(F)c2)n1N)C1CCS(=O)(=O)C1` (centres undefined), the inhibition was 3.77%. Take `Cc1csc(=O)n1CC(=O)OCC(=O)c1c(N)n(CC(C)C)c(=O)n(C)c1=O`: the inhibition is -0.27%.

As for `Cc1nc2ccccc2c(-c2ccccc2)c1CC(=O)O`, the inhibition is 5.79%. For `Cc1nc2ccccc2n1CC(=O)c1ccccc1`, the inhibition was 15.2%.

As to `COc1ccccc1OCC(=O)NCC1CCCN(C(=O)c2cccc(C)c2)C1` (centres undefined), the inhibition is 12.2%. For the compound `CN(C)CCNC(=O)c1cc2sc3ccccc3c2s1`, the inhibition was 11.4%. For `Cc1cc(O)cc2c(=O)c3ccccc3sc12`, the inhibition is 8.36%. With `CCN(CC)CCNc1ccc(CO)c2oc3cc(Cl)ccc3c(=O)c12` the figure was 4.45%; with `O=c1c2ccccc2sc2c(CO)ccc(NCCN3CCCCC3)c12`, 27.3%; with `CCN(CC)CCNc1ccc(CO)c2oc3ccccc3c(=O)c12`, 16.8%. Take `CN(C)CCNc1ccc(Cl)cc1[N+](=O)[O-]`: the inhibition was -0.93%. To `COc1ccc2sc3ccccc3c(=O)c2c1OC` belongs 2.12%. `CCN(CC)CCNc1ccc(CO)c2sc3ccccc3c(=O)c12`: the inhibition is 16.6%. For `Nn1c(SCC(=O)NCCC2=CCCCC2)nnc1C(F)(F)F`, the inhibition was 9.95%.

Take `Cc1cccc(NC(=O)CSc2nnc(C)n2Cc2ccccc2)c1`: the inhibition was -8.45%. On to `O=C(NCCc1nc(-c2ccccc2)cs1)c1ccc(Br)cc1`, for which the inhibition is -0.49%. As to `CC(=O)N(Nc1ccccc1)c1ccccc1`, the inhibition was -0.89%. To `COc1ccc(C=C2C=C(C(C)(C)C)C(=O)C(C(C)(C)C)=C2)cc1OC` belongs 15.6%.

On to `CC(=O)OCCCN1c2ccccc2Nc2nnc(-c3ccccc3)cc21`, for which the inhibition was 6.92%. `CCCCc1ccc(NC(=O)c2ccc(N(C)S(C)(=O)=O)cc2)cc1`: the inhibition was -2.51%. With `CCN(CC)CCNc1cccc2sc3ccccc3c(=O)c12` the figure was 19.4%; with `CCN(CC)CCNc1ccc(Cl)cc1[N+](=O)[O-]`, 4.03%. As to `C#CCOCCOCCOCCNc1nc(N2CCN(C(=O)[C@H]([C@@H](C)CC)n3cc(CCCN=C(N)N)nn3)CC2)nc(N2CCN(C(=O)[C@H](CCCCN)n3cc(CCC(=O)O)nn3)CC2)n1`, the inhibition was -4.54%. Regarding `O=C(CN1CCN(Cc2ccc(F)cc2)CC1)NCc1ccccc1`, the inhibition was 9.4%.

For `CC(=O)Nc1ccc(N2CCN(Cc3ccccc3)CC2)cc1`, the inhibition was 11.2%. For the compound `O=C(CCS(=O)(=O)c1ccc(F)cc1)Nc1ccc(N2CCN(Cc3ccccc3)CC2)cc1`, the inhibition was 3.53%. To `CCOc1ccc(CNc2ccc(N3CCN(Cc4ccccc4)CC3)cc2)cc1` belongs 30.8%. `Cc1ccc(NC(=O)c2ccccc2Cl)cc1-n1cnnn1`: the inhibition was 3.88%. To `CCOc1ccc(S(=O)(=O)NN2Cc3ccccc3C2=N)cc1` belongs 7.55%. Consider `COc1ccc(OC)c(S(=O)(=O)N(C)CC(=O)N2CCN(c3ccc(F)cc3)CC2)c1`, for which the inhibition is 5.44%.

`Cc1cc(C(=O)NC2CCCC2)on1`: the inhibition was 2.61%.

Consider `COc1ccc2c(c1)C(=NNC(=O)c1ccccn1)c1cc(OC)ccc1-2`, for which the inhibition was 12.9%. With `CCOc1ccc2c(c1)C(=NNC(=O)c1ccccn1)c1cc(OCC)ccc1-2`, the inhibition is -24.9%.
